GLS inh: glutaminase GLS (human) inhibition; O94925; AID 624170; 410,000 tested, 0.21% active; GLS enzymatic activity, qHTS titration; Potency, µM (highest dose often 45.5 µM), for the others: at the top dose activity change, negative = inhibition, usual class: inhibitors; note: % is set by controls: 0 for no effect and ±100 for the full control effect
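Coupled fluorescence readout: glutamate oxidase/HRP/Amplex Red detect glutamate formed by hKGA from L-glutamine (1 mM solution added). Buffer 45 mM KH2PO4 pH 8.2, 0.02% Tween-20; reads at t0 and 30 min RT.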
GRP78 ERSR act: ER stress response induction in glioma. U87-MG GRP78 promoter luciferase reporter, 16 h. Potency, µM, for inactives: top-dose activation, most hits filed as activators. 420,000 tested, 0.02% active; note: series mostly up to about 76 µM; % of control where 0% means no effect; nearly all actives have a fitted effect of over 35% in size
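Stably transfected U87-MG glioma cells carrying a GRP78-based luciferase sensor; 16 h compound incubation. Luminescence end-point read 10 min after Bright-Glo addition at room temperature.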
PTHR1 ag: PTHR1 (human) receptor agonism. Potency, µM (top dose mostly 115 µM), for the others: top-dose activation, hits mostly activators. HEK293 GP2 PTHR1 cells, GloSensor cAMP luminescence, 1 h. 410,000 tested, 0.075% active; note: nearly all actives have a fitted effect of over 55% in size
Target sequence (Q03431 whole entry, looked up): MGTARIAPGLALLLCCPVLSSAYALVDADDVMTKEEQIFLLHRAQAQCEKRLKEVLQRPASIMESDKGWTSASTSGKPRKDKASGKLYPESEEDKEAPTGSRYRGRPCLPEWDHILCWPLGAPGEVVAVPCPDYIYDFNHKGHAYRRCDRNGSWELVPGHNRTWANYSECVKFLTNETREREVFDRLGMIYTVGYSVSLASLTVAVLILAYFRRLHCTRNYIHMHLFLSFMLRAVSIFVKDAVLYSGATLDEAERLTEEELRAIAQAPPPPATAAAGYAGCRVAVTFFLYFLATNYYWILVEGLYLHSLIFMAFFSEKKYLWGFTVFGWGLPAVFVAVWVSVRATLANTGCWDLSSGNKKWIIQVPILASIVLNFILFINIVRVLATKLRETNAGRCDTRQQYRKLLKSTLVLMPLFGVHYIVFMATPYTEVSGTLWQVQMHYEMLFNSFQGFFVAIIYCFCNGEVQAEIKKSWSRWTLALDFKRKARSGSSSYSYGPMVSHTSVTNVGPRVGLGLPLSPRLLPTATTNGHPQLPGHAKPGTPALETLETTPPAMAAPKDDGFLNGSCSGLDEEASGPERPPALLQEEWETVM
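HEK-293-derived GP2 cells expressing PTHR1 and a GloSensor cAMP reporter, 3,000/well, plated overnight, given luciferin plus IBMX (each 0.5 mM as added) for 1 h at 37 °C, then compound for 1 h at 37 °C. Luminescence was read after 15 min at room temperature.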
GLP-1R inv ag: GLP-1 receptor (human) inverse agonism; 410,000 tested, 1.6% active; P43220; Potency, µM (doses to about 38.3 µM), without a hit: at the top dose activity change, negative = inhibition, hits mostly inhibitors; HEK293 GLP-1R CRE-luciferase, luminescence, 24 h; GLP-1R form is constitutively active; note: % is set by controls: 0 for no effect and ±100 for the full control effect; nearly all actives have a fitted effect of over 55% in size
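Using stably transfected HEK293 (constitutively active GLP-1R, cAMP-luciferase reporter), compounds were incubated 24 hr and luciferase measured by luminescence.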
GLP1R ag: GLP-1 receptor (human) agonism. P43220. HEK293 GLP-1R CRE-luciferase, luminescence, 4-6 h; cells express a hypersensitive GLP-1R form. Potency, µM (top dose mostly 45.6 µM), for inactives: top-dose activation, usual class: activators. 380,000 tested, 0.007% active. AID 624172; note: % of control where 0% means no effect
ALOX12 inh: ALOX12 (human) lipoxygenase inhibition. P18054. purified 12hLO, xylenol orange hydroperoxide absorbance. Potency, µM (top dose mostly 108 µM), inactives show top-dose activity change, negative = inhibition, usual class: inhibitors. 580,000 tested, 1.1% active; note: % is set by controls: 0 for no effect and ±100 for the full control effect
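Hydroperoxide product was detected by ferrous iron/xylenol orange as the 573 to 405 nm absorbance ratio. Arachidonic acid at 40 uM (final) was turned over for 30 min at room temperature by 150 nM human 12hLO, pH 7.0 Hepes buffer, after 15 min compound preincubation.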
The depositor's hits bear a star; i = inactive; ? = inconclusive; . = not tested or not shown; [ ] = dose if it differs, or a comment. Only some compounds are listed: those with a hit (about 2.3% of all), similar ones and a draw of the others. Calls come from the whole dose curve; as a rule, active = well fitted curve in the direction sought with a large enough effect; inconclusive = small, poorly fitted or top-dose-only effect, or another doubt; inactive = no such curve, though single readings can be large; an effect the other way counts as inactive or inconclusive. Potency is the fitted concentration of half-maximal effect.

SMILES	GLS inh	GRP78 ERSR act	PTHR1 ag	GLP-1R inv ag	GLP1R ag	ALOX12 inh
CCOc1cc(S(=O)(=O)N2CCN(CCO)CC2)ccc1Br	.	.	.	.	.	-47%
CCOC(=O)c1ccc(N2C(=O)c3[nH]nc(-c4ccccc4)c3C2c2ccc(CC)cc2)cc1 (configuration not stated)	-5%	?	-18%	11µM*	-6%	?
Cc1ccc2sc(-c3ccc(N)cc3)nc2c1	3%	-10%	-1%	?	.	?
CC(C)(C)c1cc(C(=O)Nc2ccc(F)cc2)n(Cc2ccc(F)cc2)n1	-4%	-2%	-40%	2.8µM*	-5%	1%
CCC1(c2ccccc2)SCC(c2ccccc2)=NC1=O (configuration not stated)	7%	-5%	-7%	3.2µM*	9%	0%
Cc1c(N=Cc2cc(Br)cc(Br)c2O)cccc1C(=O)O	?	-3%	i	?	0%	50µM*
N#Cc1c2nc3ccccc3nc2n2cc(NC(=O)c3ccc(F)cc3)ccc12	-17%	-2%	i	30%	3%	40µM*
CCOC(=O)c1c(NC(=O)CN(C)C)sc(C(=O)N(CC)CC)c1C	13%	1%	i	17%	7%	0%
O=[N+]([O-])c1cccc(N=Cc2ccncc2)c1	.	.	.	.	.	41%
CCc1nnc(NC(=O)c2cc(-c3ccccc3)nc3ccccc23)s1	.	.	.	.	.	9%
COc1cc(OC)cc(-c2cc3ncccc3cn2)c1	2%	2%	-31%	22%	30%	32µM*
Cc1cc(C)c2c(CN3CCN(c4ccccn4)CC3)cc(=O)oc2c1	.	.	.	.	.	-9%
COc1cccc(C(=O)N(C)CCCNC(=O)c2nc3ccccc3c(=O)[nH]2)c1	.	.	.	.	.	-5%
CCN(Cc1ccccc1)C(=O)C1CCN(c2ncnc3c2nc2n3CCCCC2)CC1	3%	-1%	-15%	-11%	13%	5%
O=[N+]([O-])c1ccc(CSc2ccc(S(=O)(=O)N3CCCCCC3)cn2)cc1	-26%	-3%	-20%	11µM*	21%	-2%
COc1cccc(OC)c1OCCNCCO	8%	-3%	i	1%	-6%	9%
COc1ccc(-c2cc(C#N)nc(NN)n2)cc1	18µM*	-3%	-4%	?	-4%	495%
COc1ccccc1CCNC(=O)CSc1nc(Cl)nc2nc[nH]c12	.	.	.	.	.	4%
O=C(Cc1cccs1)Nc1cccc(-c2nc3cc4ccccc4cc3[nH]2)c1	3%	-4%	-46%	11µM*	-26%	?
COc1ccc2[nH]c3c(=O)n(CCCCC(=O)N4CCC(C(N)=O)CC4)c(=S)[nH]c3c2c1	-30%	-1%	-21%	6%	-2%	-13%
COc1cccc(N2CCN(C(=O)C3CCCN(c4ncnc5c4nc4n5CCCCC4)C3)CC2)c1 (configuration not stated)	11%	3%	i	4.5µM*	10%	8%
COc1cc(=O)n2c(c1C(=O)Nc1ccc(Br)cc1)CCCC2	.	.	.	.	.	7%
O=C(Nc1cc([N+](=O)[O-])ccc1Cl)C(Sc1ccccc1)c1ccccc1 (configuration not stated)	3%	-3%	-29%	?	0%	16%
O=C(Nc1ccccc1F)c1ccc(Cn2nc(N3CCN(c4ccccc4)CC3)ccc2=O)o1	1%	-2%	-22%	8%	.	45µM*
O=C(COc1ccc(Br)cc1Cl)NC(=O)NC1CCCC1	-6%	0%	-39%	3.5µM*	12%	193%
SMILES	GLS inh	GRP78 ERSR act	PTHR1 ag	GLP-1R inv ag	GLP1R ag	ALOX12 inh
CCN(CC)CCNC(=O)c1ccc(NC(=O)c2cccc(S(=O)(=O)N3CCc4ccccc43)c2)cc1	10%	-5%	-16%	?	4%	?
Clc1cccc(-n2nnnc2NCc2ccccc2Oc2ccccn2)c1Cl	.	.	.	.	.	12µM*
CCc1ccc(OCc2n[nH]c(=S)n2C(C)CCCC(C)C)cc1 (configuration not stated)	1%	-14%	-23%	?	-3%	35µM*
COc1ccccc1Cn1c(=S)[nH]c2cc(C(=O)NCCN(C)C)ccc2c1=O	10µM*	2%	?	?	1%	0%
NS(=O)(=O)c1cccc(NC(=S)NC(=O)c2cccc([N+](=O)[O-])c2)c1	?	19%	-19%	7%	2%	?
Nc1c(Cl)cc(Nc2ncccc2[N+](=O)[O-])cc1Cl	.	.	.	.	.	1%
C/C(=N\NS(=O)(=O)c1ccc(Br)cc1)c1ccncc1	0%	7%	i	-2%	-4%	32µM*
COCCSc1ccccc1C(=O)Nc1ccc(Cl)cc1	-2%	0%	i	?	1%	18µM*
CCCC(=O)Nc1nn2c(CC(C)C)nnc2s1	.	.	.	.	.	25µM*
NS(=O)(=O)c1ccc(NC(=S)N2CCN(Cc3ccc(Cl)c(Cl)c3)CC2)cc1	9%	-4%	-21%	8.9µM*	5%	-1%
CCCCN(CCCC)c1nc2ccccc2nc1C(C#N)C(=O)NCCCOC (configuration not stated)	-3%	-2%	2%[57.5 µM]	-14%	1%	1%
Cc1cccc(NC(=S)NC(=O)c2ccc(Br)o2)c1C	-5%	-1%	i	-25%	12%	?
N#CC(=C(O)c1ccc(Cl)cc1Cl)c1nc2cc(Cl)ccc2c(=O)[nH]1	.	.	.	.	.	22µM*
C=CCOC(=O)C1=C(C)NC(C)=C(C(=O)OCC=C)C1/C=C/c1ccccc1	1%	12%	-13%	5µM*	3%	4%
COc1cc(/C=C/C(=O)OCC(=O)Nc2cc(C)c(C)cc2[N+](=O)[O-])ccc1O	6%	-4%	i	0%	0%	3%
O=C(Nc1ccn(CCCN2CCN(Cc3cccc4ccccc34)CC2)c(=O)n1)OCc1ccccc1	-4%	-5%	-39%	7.9µM*	2%	?
C=C1[C@@H](O)CN(Cc2ccc(OC)cc2)S1(=O)=O	.	-9%	.	.	.	.
CNC(=O)CCN(C)C(=O)Nc1ccc(C(F)(F)F)cc1	.	.	.	.	.	18%
